Assay [1] is described as follows: qHTS RealTime-Glo MT Cell Viability Assay in HEK293 cells - 40 hour (AID 1224874). Further: nearly all actives have a fitted effect of over 50% in size. Further: potency means the concentration at half of the fitted maximal effect. The following applies: RealTime-Glo luminescence; max response: hits give low values. Summed up:
(§1)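 Kinetic, non-lysing viability readout. Seed HEK293 (600/well) with reagent, incubate 5 h at 37 C/5% CO2, pin 23 nL compound in DMSO, incubate at 37 C, read luminescence at 0, 8, 16, 24, 32, 40 h.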
(In general: In qHTS, concentration-response curves come from the screen itself.)

Assay [2] in a line: A CellTox Green Cytotoxicity Assay to monitor cytotoxicity in HEK293 cells - 24 hour (AID 1224875). Further: series mostly up to about 77 µM; nearly all actives have a fitted effect of over 45% in size. Summed up: (§2)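 Real-time, in one plate: 600 HEK293 cells/well with dead-cell DNA dye, pinned compound after 5 h, 37 C incubation over 40 h; viable cells give no appreciable fluorescence.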
Assay [3] can be described thus: A CellTox Green Cytotoxicity Assay to monitor cytotoxicity in HepG2 cells - 16 hour (AID 1224876). Further: nearly all actives have a fitted effect of over 45% in size. The essentials: (§3)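 Cytotoxicity was tracked as dead-cell DNA fluorescence in HepG2 cells treated with test compounds at 37 C; each time-point value comes from one kinetic series spanning 0, 8, 16, 24, 32 and 40 h.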
Assay [4] can be described thus: qHTS RealTime-Glo MT Cell Viability Assay in HepG2 cells - 32 hour (AID 1224877). Further: nearly all actives have a fitted effect of over 55% in size. Summed up:
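Tox21 10K library screened in qHTS format on HepG2 cells carrying RealTime-Glo reagents. Compounds were added after a 5 h preincubation, and the luminescent signal from continuous culture was measured repeatedly during 40 h treatment.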

Assay [5] in a line: A CellTox Green Cytotoxicity Assay to monitor cytotoxicity in HepG2 cells - 24 hour (AID 1224878). Further: nearly all actives have a fitted effect of over 45% in size. The essentials:
as §3

Assay [6] can be described thus: A CellTox Green Cytotoxicity Assay to monitor cytotoxicity in HepG2 cells - 40 hour (AID 1224879). Further: nearly all actives have a fitted effect of over 40% in size. Further: potency means the concentration at half of the fitted maximal effect. The essentials: as §3
A short description of assay [7]: qHTS RealTime-Glo MT Cell Viability Assay in HEK293 cells - 0 hour (AID 1224880). Further: top concentration of the series differs between compounds; nearly all actives have a fitted effect of over 45% in size. The essentials:
as §1

Assay [8] is described as follows: A CellTox Green Cytotoxicity Assay to monitor cytotoxicity in HEK293 cells - 32 hour (AID 1224881). Further: nearly all actives have a fitted effect of over 40% in size. The essentials: as §2
Assay [9] can be described thus: A CellTox Green Cytotoxicity Assay to monitor cytotoxicity in HepG2 cells - 0 hour (AID 1224882). Further: nearly all actives have a fitted effect of over 35% in size. Summed up:
as §3

Assay [10] can be described thus: A CellTox Green Cytotoxicity Assay to monitor cytotoxicity in HepG2 cells - 32 hour (AID 1224883). Further: nearly all actives have a fitted effect of over 50% in size. Further: potency means the concentration at half of the fitted maximal effect. Summed up: as §3

The structures appear in SMILES notation. Values without a mark were called inactive. Records with an inconclusive call do not appear. Calls of active or inactive are those of the source. The call rests on the fitted dose curve; in most records, active means well fitted curve in the direction sought with a large enough effect in the repeat runs; inconclusive means weak or mixed curves; inactive means no such curve, though single readings can be large; an effect the other way counts as inactive or inconclusive.
On the % scale 0 is the no-effect control and ±100 the full control effect.

With `COc1cc(C(C)C)ccc1C`, the max response in [1] is -0.423%. In assay [2], the activity change is -1.5% [at 15.8 µM, hits give high values]. For the same compound, the cytotoxicity increase in [3] is -12.9% [at 15.8 µM]; in assay [6] it was -18.2% [at 15.8 µM]; in assay [8] it was -4.81% [at 15.8 µM]; in [10], -14.3% [at 15.8 µM]. The activity change, negative = cytotoxic in assay [4] was 7.91% [at 15.8 µM]. Moreover, the cytotoxicity in assay [5] was -14.9% [at 15.8 µM]; in [9], -8.39% [at 15.8 µM]. For the same compound, the activity change, negative = cytotoxicity in assay [7] was 6.56% [at 15.8 µM].

Take `CC(C)(C)c1cc(CCC(=O)OCCSCCOC(=O)CCc2cc(C(C)(C)C)c(O)c(C(C)(C)C)c2)cc(C(C)(C)C)c1O`: in [1], the max response is 2.76%. In addition, the Potency entry in assay [2], in assay [3], in [4], in assay [5], in assay [6] and in assay [7] was “inactive” in each case. In addition, the Potency result in assay [8], in [9] and in [10] was “inactive” throughout.

In the case of `CO[Si](OC)(c1ccccc1)c1ccccc1`, in [1], the max response is -18.7%. Also, the Potency entry in assay [2], in assay [3], in assay [4], in assay [5], in assay [6] and in [7] was “inactive” throughout. The Potency entry in assay [8], in assay [9] and in assay [10] was “inactive” throughout.

On to `CCC1(C)C(=O)N(Cl)C(=O)N1Cl` (stereo not given), for which the max response in assay [1] is 2.78%. The Potency result in [2], in assay [3], in [4], in [5], in assay [6] and in assay [7] was “inactive” each time. For the same compound, the Potency result in assay [8], in [9] and in assay [10] was “inactive” throughout.

Consider `O[Si](c1ccccc1)(c1ccccc1)c1ccccc1`, for which, in assay [1], the Potency is 38.9 µM (active). The Potency result in [2], in assay [3], in assay [4], in assay [5], in assay [6] and in assay [7] was “inactive” in each case. Also, the Potency entry in assay [8], in [9] and in [10] was “inactive” each time.

For the compound `O=C(O)CN(CCCN(CC(=O)O)CC(=O)O)CC(=O)O`, in [1], the max response was -7.68%. The activity change in assay [2] was 1.78% [at 15.8 µM, hits give high values]. Also, the cytotoxicity increase is -15.6% [at 15.8 µM] in assay [3], -13.1% [at 15.8 µM] in assay [6], 1.94% [at 15.8 µM] in assay [8] and -13.5% [at 15.8 µM] in assay [10]. The activity change, negative = cytotoxic in [4] was 7.15% [at 15.8 µM]. Besides, the cytotoxicity in assay [5] is -12.4% [at 15.8 µM]; in [9], -9.07% [at 15.8 µM]. In assay [7], the activity change, negative = cytotoxicity is -10.1% [at 15.8 µM].

As for `CC1(C)[C@H](C(=O)OCc2cccc(Oc3ccccc3)c2)[C@@H]1C=C(Cl)Cl`, the max response in assay [1] was 4.05%. In addition, the Potency result in [2], in assay [3], in assay [4], in assay [5], in assay [6] and in assay [7] was “inactive” in each case. Further, the Potency result in [8], in [9] and in assay [10] was “inactive” throughout.

For `Cn1c(=O)[nH]c2ncn(C)c2c1=O`, the max response in [1] is 3.46%. Moreover, the Potency entry in assay [2], in assay [3], in assay [4], in [5], in assay [6] and in assay [7] was “inactive” throughout. The Potency result in [8], in assay [9] and in [10] was “inactive” in each case.

On to `O=C(NCc1ncc(C(F)(F)F)cc1Cl)c1c(Cl)cccc1Cl`, for which the Potency is 19.5 µM (active) in [1], 17.4 µM (active) in [6] and 21.9 µM (active) in assay [10]. For the same compound, the Potency entry in [2], in [3], in assay [4], in [5], in assay [7] and in [8] was “inactive” each time. In addition, in [9], the Potency result was “inactive”.

On to `Nc1ccc(F)c([N+](=O)[O-])c1`, for which, in [1], the max response was 4.61%. The Potency entry in [2], in assay [3], in assay [4], in assay [5], in [6] and in assay [7] was “inactive” throughout. Also, the Potency entry in assay [8], in [9] and in [10] was “inactive” in each case.

Regarding `CCN(CCC#N)c1ccc(N=Nc2ccc([N+](=O)[O-])cc2)cc1`, in assay [1], the max response was 0.454%. For the same compound, the Potency entry in assay [2], in assay [3], in assay [4], in assay [5], in assay [6] and in assay [7] was “inactive” throughout. In addition, the Potency result in [8], in assay [9] and in [10] was “inactive” each time.

In the case of `CCCC(C)C=O` (stereo not given), in assay [1], the max response was 0.0424%. The Potency result in assay [2], in assay [3], in assay [4], in assay [5], in [6] and in assay [7] was “inactive” each time. For the same compound, the Potency result in assay [8], in assay [9] and in assay [10] was “inactive” in each case.

On to `Oc1ccc2c(c1)CCC2`, for which the max response in assay [1] was -3.07%. Also, the Potency entry in assay [2], in [3], in assay [4], in assay [5], in assay [6] and in [7] was “inactive” each time. The Potency entry in [8], in assay [9] and in [10] was “inactive” throughout.

For the compound `O=c1[nH]cccc1O`, the max response in assay [1] is -23.7%. In addition, the Potency entry in assay [2], in [3], in assay [4], in assay [5], in assay [6] and in [7] was “inactive” each time. Also, the Potency entry in assay [8], in [9] and in [10] was “inactive” each time.

With `Nc1ccc(Cl)c([N+](=O)[O-])c1`, the max response in assay [1] was -19.2%. In addition, the Potency result in assay [2], in assay [3], in assay [4], in assay [5], in assay [6] and in [7] was “inactive” throughout. Moreover, the Potency entry in assay [8], in assay [9] and in [10] was “inactive” each time.

Take `SC1CCCCC1`: in [1], the max response is 6.15%. The Potency result in assay [2], in assay [3], in assay [4], in assay [5], in [6] and in assay [7] was “inactive” throughout. Also, the Potency result in assay [8], in assay [9] and in [10] was “inactive” each time.

Turning to `CCCCCCCCCCCCS(=O)(=O)Cl`, the max response in [1] was 12.1%. For the same compound, the activity change in assay [2] was -0.292% [at 15.8 µM, hits give high values]. Besides, the cytotoxicity increase in [3] is -10.9% [at 15.8 µM]; in [6], -19.9% [at 15.8 µM]; in [8], -1.06% [at 15.8 µM]; in assay [10], -17.3% [at 15.8 µM]. Also, the activity change, negative = cytotoxic in assay [4] is 9.6% [at 15.8 µM]. The cytotoxicity in [5] is -12.5% [at 15.8 µM]; in assay [9] it was -7.13% [at 15.8 µM]. Besides, in [7], the activity change, negative = cytotoxicity was -1.06% [at 15.8 µM].

On to `CCC(=O)OC/C=C(\C)CCC=C(C)C`, for which the max response in assay [1] was -0.115%. In addition, the Potency entry in assay [2], in [3], in [4], in assay [5], in assay [6] and in assay [7] was “inactive” throughout. Further, the Potency entry in assay [8], in assay [9] and in assay [10] was “inactive” throughout.

For `C[C@H]1O[C@@H](O[C@H]2CC[C@@]3(C)[C@H](CC[C@@H]4[C@@H]3C[C@@H](O)[C@]3(C)[C@@H](C5=CC(=O)OC5)CC[C@]43O)C2)C[C@H](O)[C@@H]1O[C@H]1C[C@H](O)[C@H](O[C@H]2C[C@H](O)[C@H](O[C@@H]3O[C@H](CO)[C@@H](O)[C@H](O)[C@H]3O)[C@@H](C)O2)[C@@H](C)O1`, in assay [1], the Potency is 0.239 µM (active). In addition, the Potency result in assay [2], in assay [3], in [4], in assay [5], in assay [6] and in [7] was “inactive” each time. In addition, the Potency result in [8], in assay [9] and in [10] was “inactive” in each case.

The values above are taken from PubChem BioAssay (Tox21).
